Assay results taken from PubChem BioAssay (Tox21).
Inconclusive results are not listed. The source made the active and inactive calls. Unless noted, the call rests on the fitted dose curve; in most records, active means well fitted curve in the direction sought with a large enough effect in the repeat runs; inconclusive means weak or mixed curves; inactive means no such curve, though single readings can be large; an effect the other way counts as inactive or inconclusive.

Experiments:
[1] = target: Estrogen receptor beta (Homo sapiens) (UniProt Q92731); test: qHTS assay to identify small molecule agonists of the estrogen receptor beta (ER-beta) signaling pathway (AID 1259377; active means well fitted activation curve with a large enough effect in the signal ratio in the repeat runs, not every such curve was filed as active; the % refers to the signal ratio)
How it was run: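 Screening used GripTite ER-beta-UAS-bla cells held in 2% charcoal-stripped FBS medium. After overnight (16 hr) compound incubation at 37C, beta-lactamase activity was detected with a FRET substrate by fluorescence.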

[2] = target: Estrogen receptor beta (Homo sapiens) (UniProt Q92731); test: qHTS assay to identify small molecule antagonists of the estrogen receptor beta (ER-beta) signaling pathway (AID 1259378; active means well fitted inhibition curve with a large enough effect in the signal ratio in the repeat runs, not every such curve was filed as active; the % refers to the signal ratio; further: potency means the concentration at half of the fitted maximal effect)
How it was run: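 ER-beta-UAS-bla HEK293T cells in 2% charcoal-stripped FBS medium treated with compound plus 1nM final 17-beta-estradiol for 16 hr at 37C. Beta-lactamase reporter read by FRET substrate fluorescence after 2 hours at room temperature.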

[3] = qHTS assay to identify small molecule agonists of the androgen receptor (AR) signaling pathway in the presence of an antagonist - cell viability counter screen (AID 1259379);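 further: MDA-kb2 human breast cancer cells carrying an MMTV luciferase reporter; series mostly up to about 92 µM; nearly all actives have a fitted effect of over 25% in size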
How it was run: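 Seed MDA-kb2 at 3,000 cells/well; incubate 5 hr, 37C, 0% CO2. Add nilutamide to 3.0uM final, then pin compounds at 15 concentrations. Incubate 16 hr. Add CellTiter-Fluor at 15 hr, read fluorescence after 1 hr.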

[4] = qHTS assay to identify small molecule agonists of the estrogen receptor beta (ER-beta) signaling pathway - cell viability counter screen (AID 1259380); further: nearly all actives have a fitted effect of over 30% in size
How it was run: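 CellTiter-Glo read, 30 min RT, same wells as bla assay; cells ER-beta-UAS-bla HEK293T; 16 hr compound, 37C; medium 2% charcoal-stripped FBS.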

[5] = qHTS assay to identify small molecule antagonists of the estrogen receptor beta (ER-beta) signaling pathway - cell viability counter screen (AID 1259382); further: series mostly up to about 92 µM; nearly all actives have a fitted effect of over 55% in size
How it was run: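 In this multiplexed counter screen, cells were seeded at 2,000 per well in medium with 2% charcoal-stripped FBS and incubated 6 hr before compound and 1nM final E2 were added. Sixteen hours later, ATP-based luminescence reported viability.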

[6] = qHTS assay to identify small molecule agonists or antagonists of the thyroid stimulating hormone receptor (TSHR) signaling pathway - wild type cell line counter screen (AID 1259384; calls by dose curve)
How it was run: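 Wild-type Hek293 cells, 800/well, 18 h at 37C, then compound with Ro20-1724 for 30 min RT. cAMP by HTRF (cAMP-d2/anti-cAMP cryptate), 1 h RT, fluorescence read. 15 concentrations, triplicates.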

[7] = target: Thyrotropin receptor (Homo sapiens) (UniProt P16473); test: qHTS assay to identify small molecule antagonists of the thyroid stimulating hormone receptor (TSHR) signaling pathway (AID 1259385; calls by dose curve; further: nearly all actives have a fitted effect of over 20% in size)
How it was run: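 TSHR-HEK293 cells (800/well) plated 18 h, then compounds with Ro20-1724 and TSH at 1.5 ng/mL final, 30 min at room temperature. cAMP quantified by HTRF (cAMP-d2/anti-cAMP-cryptate, 1 h); 15 concentrations in triplicate.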

[8] = qHTS assay to identify small molecule agonists of the estrogen receptor alpha (ER-alpha) signaling pathway in the presence of an antagonist - cell viability counter screen (AID 1259386);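 further: series mostly up to about 92 µM; cells exposed to compounds for 22 h at 37 °C before the viability read; nearly all actives have a fitted effect of over 30% in size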
How it was run: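 Viability counter screen using VM7Luc4E2 (full-length ER-alpha, four ERE-luciferase). The cells were treated with compounds alongside ICI-182,780 10.0nM for 22hr, and live-cell protease fluorescence was quantified with CellTiter-Fluor.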

[9] = target: Progesterone receptor (Homo sapiens) (UniProt P06401); test: qHTS assay to identify small molecule agonists of the progesterone receptor (PR) signaling pathway (AID 1346784; calls by dose curve; further: nearly all actives have a fitted effect of over 30% in size)
How it was run: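 Seed PR-UAS-bla HEK 293T cells (2% charcoal-stripped FBS), incubate 6 hr at 37C; add compounds in DMSO, 16 hr at 37C; add LiveBLAzer B/G substrate, 2 hr RT; read fluorescence intensity.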

[10] = target: Progesterone receptor (Homo sapiens) (UniProt P06401); test: qHTS assay to identify small molecule antagonists of the progesterone receptor (PR) signaling pathway (AID 1346795; active means well fitted inhibition curve with a large enough effect in the signal ratio in the repeat runs, not every such curve was filed as active; the % refers to the signal ratio)
How it was run: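 Screening used a GripTite HEK293T line with PR-responsive UAS-beta-lactamase. Cells were challenged with compound in the presence of 1 nM R5020 final for 16 hr at 37C; B/G FRET substrate, 2 hr room temperature, fluorescence.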

[11] = qHTS assay to identify small molecule antagonists of the progesterone receptor (PR) signaling pathway - cell viability counter screen (AID 1346798); further: series mostly up to about 92 µM; nearly all actives have a fitted effect of over 50% in size
How it was run: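 Measures cytotoxicity in parallel with the PR antagonist reporter read: HEK293T PR-UAS-bla cells get compound and R5020 for 16 hr, and remaining viable cells are quantified by CellTiter-Glo luminescence.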

[12] = qHTS assay to identify small molecule agonists of the progesterone receptor (PR) signaling pathway - cell viability counter screen (AID 1346799; calls by dose curve; further: nearly all actives have a fitted effect of over 45% in size)
How it was run: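 Using the same plates as the PR reporter screen, HEK293T PR-UAS-bla cells received compounds for 16 hr at 37C and were then lysed with CellTiter-Glo; luminescence was read 30 min later at room temperature.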

[13] = qHTS assay to identify small molecule antagonists of the TGF-beta/Smad signaling pathway - cell viability counter screen (AID 1346824); further: nearly all actives have a fitted effect of over 50% in size
How it was run: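 SBE-bla HEK 293T cells, incubated overnight, then compound plus 0.25 ng/mL TGF-beta1 (stock added) for 5 hr at 37 C. Viability was read in the same wells by CellTiter-Glo luminescence after 30 min at room temperature.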

[14] = qHTS assay to identify small molecule agonists of the TGF-beta/Smad signaling pathway - cell viability counter screen (AID 1346829); further: top concentration of the series differs between compounds; nearly all actives have a fitted effect of over 45% in size
How it was run: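 Luminescence from CellTiter-Glo, read after a 30 min room-temperature incubation, gives cell viability of SBE-bla HEK 293T cells treated 5 hr with compounds at 37 C.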

[15] = qHTS assay to identify small molecule agonists of the TGF-beta/Smad signaling pathway (AID 1346859; active means well fitted activation curve with a large enough effect in the signal ratio in the repeat runs, not every such curve was filed as active; the % refers to the signal ratio; further: series mostly up to about 77 µM)
How it was run: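 Beta-lactamase reporter activity downstream of Smad binding elements was measured in stably transfected HEK 293T cells; compounds were incubated for 5 hr, substrate for 2 hr at room temperature.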

[16] = target: Thyrotropin-releasing hormone receptor (Homo sapiens) (UniProt P34981); test: qHTS assay to identify small molecule antagonists of the thyrotropin-releasing hormone receptor (TRHR) signaling pathway (AID 1346877; active means well fitted inhibition curve with a large enough effect in the repeat runs, not every such curve was filed as active; further: series mostly up to about 51 µM)
How it was run: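 Following an 18 h incubation at 37 °C and a 2 h calcium dye load, TRHR-HEK293 cells were exposed to compound (5 min, room temperature) and challenged with TRH, 1 nM final.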

[17] = target: Thyrotropin-releasing hormone receptor (Homo sapiens) (UniProt P34981); test: qHTS assay to identify small molecule agonists of the thyrotropin-releasing hormone receptor (TRHR) signaling pathway (AID 1346891; calls by dose curve;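 further: HEK293 cells expressing TRHR with calcium dye readout; series mostly up to about 58 µM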)
How it was run: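 Overnight-plated (18 h, 37 °C, 5% CO2) TRHR-Hek293 cells; 2 h calcium dye at 37 °C; compound in DMSO; 3-min kinetic fluorescence read.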

[18] = target: Androgen receptor (Homo sapiens) (UniProt P10275); test: qHTS assay to identify small molecule agonists of the androgen receptor (AR) signaling pathway in the presence of an antagonist (AID 1259381; calls by dose curve; further: nearly all actives have a fitted effect of over 15% in size)
How it was run: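 Test compounds at 15 concentrations were incubated for 16hr with MDA-kb2 reporter cells in presence of 3.0uM nilutamide (final). Signal: ONE-Glo luciferase luminescence.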

[19] = target: Estrogen receptor (Homo sapiens) (UniProt P03372); test: qHTS assay to identify small molecule agonists of the estrogen receptor alpha (ER-alpha) signaling pathway in the presence of an antagonist (AID 1259383; calls by dose curve; further: top concentration of the series differs between compounds; nearly all actives have a fitted effect of over 15% in size)
How it was run: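 Stably transfected VM7Luc4E2 reporter cells, kept 5 days in charcoal-stripped serum, received ICI-182,780 at 10.0nM final before compound addition. Following 22hr incubation at 37C and 5% CO2, luciferase signal was read by luminescence.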

[20] = qHTS assay to identify small molecule antagonists of the sonic hedgehog signaling (Shh) pathway (AID 1259369; calls by dose curve; further: nearly all actives have a fitted effect of over 45% in size)
How it was run: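 For antagonist detection, the reporter line received test compounds together with conditioned medium, incubated 24hr at 37 C, 5% CO2, then luminescence was recorded following 30min room-temperature luciferase reagent incubation.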
On the % scale 0 is the no-effect control and ±100 the full control effect.

Chain of Androgen receptor (Homo sapiens) (P10275 whole entry, looked up): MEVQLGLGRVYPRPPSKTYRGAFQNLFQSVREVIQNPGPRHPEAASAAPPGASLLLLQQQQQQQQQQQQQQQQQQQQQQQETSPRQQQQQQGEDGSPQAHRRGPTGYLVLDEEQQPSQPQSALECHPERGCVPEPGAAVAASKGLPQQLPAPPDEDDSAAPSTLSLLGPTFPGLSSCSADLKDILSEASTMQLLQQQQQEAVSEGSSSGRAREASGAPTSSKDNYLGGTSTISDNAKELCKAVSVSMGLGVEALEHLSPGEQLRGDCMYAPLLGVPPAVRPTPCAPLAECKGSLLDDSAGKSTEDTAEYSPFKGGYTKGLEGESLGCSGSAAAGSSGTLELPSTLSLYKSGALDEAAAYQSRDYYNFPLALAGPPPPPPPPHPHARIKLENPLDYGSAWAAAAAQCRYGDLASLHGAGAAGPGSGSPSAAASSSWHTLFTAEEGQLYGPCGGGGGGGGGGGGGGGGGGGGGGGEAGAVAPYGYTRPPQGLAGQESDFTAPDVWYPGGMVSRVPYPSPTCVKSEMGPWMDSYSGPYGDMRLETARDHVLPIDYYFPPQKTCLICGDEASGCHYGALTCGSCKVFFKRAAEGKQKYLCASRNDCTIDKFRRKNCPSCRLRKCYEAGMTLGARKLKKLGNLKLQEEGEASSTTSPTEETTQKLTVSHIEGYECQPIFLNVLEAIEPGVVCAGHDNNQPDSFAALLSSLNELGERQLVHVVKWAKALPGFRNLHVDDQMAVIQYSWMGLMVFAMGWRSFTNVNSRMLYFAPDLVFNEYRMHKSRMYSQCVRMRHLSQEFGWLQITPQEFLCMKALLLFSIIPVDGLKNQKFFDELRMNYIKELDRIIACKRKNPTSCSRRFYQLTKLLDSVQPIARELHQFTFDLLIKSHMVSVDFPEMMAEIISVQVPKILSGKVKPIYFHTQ
Chain of Progesterone receptor (Homo sapiens) (P06401 whole entry, looked up): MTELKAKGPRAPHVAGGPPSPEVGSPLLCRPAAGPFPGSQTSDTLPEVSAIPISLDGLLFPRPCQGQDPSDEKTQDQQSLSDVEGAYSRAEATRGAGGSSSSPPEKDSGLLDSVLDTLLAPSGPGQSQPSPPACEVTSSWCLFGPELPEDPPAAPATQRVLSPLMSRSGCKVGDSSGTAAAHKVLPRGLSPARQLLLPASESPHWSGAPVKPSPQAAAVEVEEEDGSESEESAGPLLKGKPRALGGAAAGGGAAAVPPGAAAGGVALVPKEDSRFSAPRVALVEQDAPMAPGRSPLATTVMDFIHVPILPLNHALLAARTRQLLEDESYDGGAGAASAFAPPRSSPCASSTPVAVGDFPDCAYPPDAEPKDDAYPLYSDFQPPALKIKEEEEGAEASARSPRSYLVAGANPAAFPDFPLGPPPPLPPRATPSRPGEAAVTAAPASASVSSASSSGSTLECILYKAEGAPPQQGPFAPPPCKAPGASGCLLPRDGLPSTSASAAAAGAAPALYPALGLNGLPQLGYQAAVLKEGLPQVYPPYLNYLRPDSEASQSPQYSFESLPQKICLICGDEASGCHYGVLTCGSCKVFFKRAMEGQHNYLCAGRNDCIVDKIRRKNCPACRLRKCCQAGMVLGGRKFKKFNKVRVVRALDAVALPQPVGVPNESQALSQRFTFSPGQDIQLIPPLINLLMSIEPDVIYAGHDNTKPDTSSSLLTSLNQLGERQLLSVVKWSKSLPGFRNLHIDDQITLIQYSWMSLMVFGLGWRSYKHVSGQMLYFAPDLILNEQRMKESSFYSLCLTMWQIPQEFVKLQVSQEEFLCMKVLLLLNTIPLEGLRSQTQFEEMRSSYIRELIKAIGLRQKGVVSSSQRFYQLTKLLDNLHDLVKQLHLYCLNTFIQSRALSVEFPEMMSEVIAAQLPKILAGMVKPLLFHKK
Chain of Estrogen receptor (Homo sapiens) (P03372 whole entry, looked up): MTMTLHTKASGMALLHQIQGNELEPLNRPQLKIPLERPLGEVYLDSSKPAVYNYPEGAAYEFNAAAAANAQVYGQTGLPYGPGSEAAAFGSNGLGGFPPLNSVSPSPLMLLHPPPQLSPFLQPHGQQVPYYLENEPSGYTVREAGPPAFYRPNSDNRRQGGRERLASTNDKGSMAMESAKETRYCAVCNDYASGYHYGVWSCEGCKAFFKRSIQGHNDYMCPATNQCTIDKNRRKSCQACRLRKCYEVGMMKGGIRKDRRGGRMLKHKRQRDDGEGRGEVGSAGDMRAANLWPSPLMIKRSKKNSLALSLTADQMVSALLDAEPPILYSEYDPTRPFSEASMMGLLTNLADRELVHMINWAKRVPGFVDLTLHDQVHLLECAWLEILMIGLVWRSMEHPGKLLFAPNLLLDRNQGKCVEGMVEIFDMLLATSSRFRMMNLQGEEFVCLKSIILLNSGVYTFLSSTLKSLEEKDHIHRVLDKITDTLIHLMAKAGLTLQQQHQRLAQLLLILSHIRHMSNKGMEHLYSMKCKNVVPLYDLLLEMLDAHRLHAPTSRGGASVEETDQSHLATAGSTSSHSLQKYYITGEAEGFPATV
Chain of Thyrotropin-releasing hormone receptor (Homo sapiens) (P34981 whole entry, looked up): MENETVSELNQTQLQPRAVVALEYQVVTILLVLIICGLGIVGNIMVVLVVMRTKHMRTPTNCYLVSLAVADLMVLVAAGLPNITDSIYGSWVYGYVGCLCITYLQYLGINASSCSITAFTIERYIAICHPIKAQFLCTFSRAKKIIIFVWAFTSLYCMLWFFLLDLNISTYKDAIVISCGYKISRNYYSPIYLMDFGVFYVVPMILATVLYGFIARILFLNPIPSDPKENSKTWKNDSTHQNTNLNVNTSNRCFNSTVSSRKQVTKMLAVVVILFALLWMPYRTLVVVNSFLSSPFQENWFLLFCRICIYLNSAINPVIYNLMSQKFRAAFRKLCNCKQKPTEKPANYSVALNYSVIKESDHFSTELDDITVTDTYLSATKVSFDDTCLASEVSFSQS
Chain of Thyrotropin receptor (Homo sapiens) (P16473 whole entry, looked up): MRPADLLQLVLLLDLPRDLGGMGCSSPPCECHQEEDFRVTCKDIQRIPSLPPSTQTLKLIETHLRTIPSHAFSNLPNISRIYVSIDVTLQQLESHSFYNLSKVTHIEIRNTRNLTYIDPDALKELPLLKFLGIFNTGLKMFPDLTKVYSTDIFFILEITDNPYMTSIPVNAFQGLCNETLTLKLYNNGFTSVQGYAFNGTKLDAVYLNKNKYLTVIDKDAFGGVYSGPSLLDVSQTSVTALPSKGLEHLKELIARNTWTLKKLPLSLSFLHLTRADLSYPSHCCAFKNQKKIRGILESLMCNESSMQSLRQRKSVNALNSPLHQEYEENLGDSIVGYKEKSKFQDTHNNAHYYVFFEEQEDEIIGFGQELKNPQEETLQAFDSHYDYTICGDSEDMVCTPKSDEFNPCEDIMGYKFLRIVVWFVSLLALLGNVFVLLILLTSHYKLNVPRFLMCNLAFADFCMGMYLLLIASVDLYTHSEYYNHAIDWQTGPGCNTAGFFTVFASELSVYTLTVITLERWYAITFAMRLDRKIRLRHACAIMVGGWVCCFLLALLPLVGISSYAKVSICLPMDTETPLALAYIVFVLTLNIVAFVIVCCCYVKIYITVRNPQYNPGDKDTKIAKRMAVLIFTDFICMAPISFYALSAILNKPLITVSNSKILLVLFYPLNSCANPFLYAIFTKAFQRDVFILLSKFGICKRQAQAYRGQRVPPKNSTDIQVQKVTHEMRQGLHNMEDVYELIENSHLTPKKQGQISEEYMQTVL
Chain of Estrogen receptor beta (Homo sapiens) (Q92731 whole entry, looked up): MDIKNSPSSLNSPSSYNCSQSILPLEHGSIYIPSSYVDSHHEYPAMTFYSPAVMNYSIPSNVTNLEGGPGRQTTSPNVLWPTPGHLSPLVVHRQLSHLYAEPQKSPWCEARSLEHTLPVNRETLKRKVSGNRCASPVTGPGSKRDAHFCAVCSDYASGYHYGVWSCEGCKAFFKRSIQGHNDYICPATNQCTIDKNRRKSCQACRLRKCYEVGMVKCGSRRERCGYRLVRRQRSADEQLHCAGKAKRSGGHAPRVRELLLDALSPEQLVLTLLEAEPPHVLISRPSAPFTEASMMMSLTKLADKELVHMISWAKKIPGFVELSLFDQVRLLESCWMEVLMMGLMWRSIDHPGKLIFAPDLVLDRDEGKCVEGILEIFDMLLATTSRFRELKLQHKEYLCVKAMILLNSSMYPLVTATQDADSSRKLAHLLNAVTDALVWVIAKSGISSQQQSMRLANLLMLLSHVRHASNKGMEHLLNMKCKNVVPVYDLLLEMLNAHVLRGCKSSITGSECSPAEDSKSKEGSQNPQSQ

c1ccc2sc(SN3CCOCC3)nc2c1
inactive: Potency [1] | Potency [2] | Potency [3] | Potency [4] | outcome [5] | outcome [6] | outcome [7] | Potency [8] | Potency [9] | Potency [10] | Potency [11] | Potency [12] | outcome [13] | outcome [14] | outcome [15] | outcome [16] | Potency [17]

CCOc1c(N2CCOCC2)cnn(C)c1=O
inactive: Potency [1] | Potency [2] | Potency [3] | Potency [4] | Potency [18] | outcome [5] | outcome [19] | outcome [6] | outcome [7] | Potency [8] | Potency [9] | Potency [11] | Potency [12] | outcome [13] | outcome [14] | outcome [15] | outcome [16] | Potency [17]

CC(C)(C)C(=O)c1ccccc1
inactive: Potency [20] | Potency [4] | outcome [5] | outcome [19] | outcome [6] | outcome [7] | Potency [8] | Potency [9] | Potency [10] | Potency [11] | outcome [13] | outcome [14] | outcome [15]

Cc1ccc(-c2ccccc2C#N)cc1
inactive: Potency [1] | Potency [2] | Potency [3] | Potency [18] | outcome [5] | outcome [19] | outcome [6] | outcome [7] | Potency [8] | Potency [9] | Potency [10] | Potency [11] | outcome [13] | outcome [14] | outcome [15] | outcome [16] | Potency [17]

C[N+]1(C)[C@@H]2CC(OC(=O)[C@H](CO)c3ccccc3)C[C@H]1[C@@H]1O[C@@H]12 (some centres not stated)
inactive: Potency [20] | Potency [4] | outcome [5] | outcome [19] | outcome [6] | outcome [7] | Potency [8] | Potency [9] | Potency [10] | Potency [11] | Potency [12] | outcome [13] | outcome [14] | outcome [15] | outcome [16] | Potency [17]

C[N+](C)(C)CCCCCCCCCC[N+](C)(C)C
inactive: Potency [20] | outcome [5] | outcome [19] | outcome [6] | outcome [7] | Potency [8] | Potency [11] | Potency [12] | outcome [13] | outcome [14] | outcome [15]

COc1cc(C(=O)NCc2ccc(OCCN(C)C)cc2)cc(OC)c1OC
inactive: Potency [20] | outcome [5] | outcome [19] | outcome [6] | outcome [7] | Potency [8] | Potency [9] | Potency [10] | Potency [11] | Potency [12] | outcome [13] | outcome [15] | outcome [16] | Potency [17]

Nc1ccncc1N
inactive: Potency [1] | Potency [2] | Potency [3] | Potency [4] | outcome [5] | outcome [6] | outcome [7] | Potency [8] | Potency [9] | Potency [10] | Potency [11] | Potency [12] | outcome [13] | outcome [14] | outcome [15] | outcome [16] | Potency [17]

CCOC(=O)C1=NOC(c2ccccc2)(c2ccccc2)C1
inactive: Potency [1] | Potency [2] | Potency [4] | outcome [5] | outcome [19] | outcome [6] | outcome [7] | Potency [8] | Potency [9] | Potency [10] | Potency [11] | Potency [12] | outcome [13] | outcome [15] | outcome [16] | Potency [17]

C=CCCC(=O)O
inactive: Potency [1] | Potency [2] | Potency [3] | outcome [5] | outcome [19] | outcome [6] | outcome [7] | Potency [8] | Potency [9] | Potency [10] | Potency [11] | Potency [12] | outcome [13] | outcome [14] | outcome [15]

CC(C)C[C@@H](N)C(=O)O
inactive: activity change, negative = inhibition [20] 18.9% [at 19 µM] | activity change, negative = cytotoxicity [4] 2.37% [at 19 µM] | activity change, negative = cytotoxicity [5] 1.92% [at 19 µM] | cAMP activity change [6] 1.68% [at 18.9 µM] | activity change, negative = inhibition [7] 2.7% [at 19 µM] | activity change, negative = cytotoxicity [8] 2.39% [at 19 µM] | activation [9] -1.5% [at 19 µM] | activity change, negative = inhibition [10] 12.3% [at 18.9 µM] | activity change, negative = cytotoxicity [11] -9.21% [at 18.9 µM] | activity change, negative = cytotoxicity [12] -1.58% [at 19 µM] | viability change, negative = cytotoxic [13] -3.28% [at 15.8 µM] | activity change, negative = cytotoxicity [14] 15.2% [at 15.8 µM] | activation [15] 0.277% [at 15.8 µM] | activity, negative = inhibition [16] -3.99% [at 10.5 µM] | activation [17] -0.187% [at 11.8 µM]

CCCCCC(C)N (configuration not stated)
inactive: Potency [20] | Potency [4] | Potency [18] | outcome [5] | outcome [6] | outcome [7] | Potency [8] | Potency [9] | Potency [10] | Potency [11] | Potency [12] | outcome [13] | outcome [14] | outcome [15] | outcome [16] | Potency [17]

COC(=O)C1=C(C)NC(C)=C(C(=O)OC(C)C)C1c1cccc2nonc12 (configuration not stated)
active: Potency [2] 26.6 µM
inactive: Potency [1] | Potency [3] | Potency [4] | Potency [18] | outcome [5] | outcome [6] | Potency [8] | Potency [9] | outcome [13] | outcome [14] | outcome [15]
